Assay results: the supplement of paper PMC10933113;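 active = curve rank above 3; inactive = curve rank 0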

system: KeratinoSens (HaCaT ARE-luciferase) cells; test: Nrf2/ARE luciferase activation call in qHTS KeratinoSens assay (1 = active, 0 = inactive)

Compound | Nrf2/ARE luciferase activation call
CCOCC(O)COc1ccc(NC(=O)CC[S+](C)C)cc1.Cc1ccc(S(=O)(=O)[O-])cc1 (stereo unspecified) | not active ARE inducer (skin sensitizer alert) (inactive)
C[C@@H](CN(C)C)CN1c2ccccc2Sc2ccccc21.C[C@@H](CN(C)C)CN1c2ccccc2Sc2ccccc21.O=C(O)[C@@H](O)[C@@H](O)C(=O)O | not active ARE inducer (skin sensitizer alert) (inactive)
Nc1nc(N)nc(-c2cc(Cl)ccc2Cl)n1.O=C(O)/C=C\C(=O)O | not active ARE inducer (skin sensitizer alert) (inactive)
O=C(O)c1ccc2ccccc2c1O.OCc1cc(C(O)CNCCCCCCOCCCCc2ccccc2)ccc1O (stereo unspecified) | not active ARE inducer (skin sensitizer alert) (inactive)
C[NH+](C)CCC(c1ccc(Cl)cc1)c1ccccn1.O=C([O-])/C=C\C(=O)O (stereo unspecified) | not active ARE inducer (skin sensitizer alert) (inactive)
O=C(O)/C=C/C(=O)O.OCCOCCN1CCN(C2=Nc3ccccc3Sc3ccccc32)CC1.OCCOCCN1CCN(C2=Nc3ccccc3Sc3ccccc32)CC1 | not active ARE inducer (skin sensitizer alert) (inactive)
O=C(O)/C=C/C(=O)O.O=C1c2ccccc2C(=O)N1CCc1noc(-c2ccc(CN3CCCCCC3)s2)n1 | not active ARE inducer (skin sensitizer alert) (inactive)
O=C(O)/C=C/C(=O)O.c1ccc(C(O[C@H]2CCCN(CCc3ccc4c(c3)OCO4)C2)c2ccccc2)cc1 | not active ARE inducer (skin sensitizer alert) (inactive)
C[C@@H](C1=C(CCN(C)C)Cc2ccccc21)c1ccccn1.O=C(O)/C=C\C(=O)O | not active ARE inducer (skin sensitizer alert) (inactive)
CCCC[n+]1ccccc1.O=S(=O)([O-])C(F)(F)F | not active ARE inducer (skin sensitizer alert) (inactive)
CN(C)CCOC(c1ccc(Cl)cc1)c1ccccn1.O=C(O)/C=C\C(=O)O (stereo unspecified) | not active ARE inducer (skin sensitizer alert) (inactive)
Cn1c(=O)c2c(ncn2C)n(C)c1=O.O=C(O)CC(O)(CC(=O)O)C(=O)O | not active ARE inducer (skin sensitizer alert) (inactive)
CC(C)OC(=O)OCOP(=O)(CO[C@H](C)Cn1cnc2c(N)ncnc21)OCOC(=O)OC(C)C.O=C(O)C=CC(=O)O | not active ARE inducer (skin sensitizer alert) (inactive)
CCOC(=O)Nc1ccc(NCc2ccc(F)cc2)nc1N.O=C(O)/C=C\C(=O)O | not active ARE inducer (skin sensitizer alert) (inactive)
CCN(CC)C(=O)N1CCN(C)CC1.O=C(O)CC(O)(CC(=O)O)C(=O)O | not active ARE inducer (skin sensitizer alert) (inactive)
CCCCCCCCn1cc[n+](C)c1.O=S(=O)([O-])C(F)(F)F | not active ARE inducer (skin sensitizer alert) (inactive)
CCCCn1cc[n+](C)c1C.O=S(=O)([O-])C(F)(F)F | not active ARE inducer (skin sensitizer alert) (inactive)
CCCCn1cc[n+](C)c1.O=S(=O)([O-])C(F)(F)F | not active ARE inducer (skin sensitizer alert) (inactive)
CCn1cc[n+](C)c1.Cc1ccc(S(=O)(=O)[O-])cc1 | not active ARE inducer (skin sensitizer alert) (inactive)
Nc1c2c(nc3ccccc13)CCCC2O.O=C(O)/C=C\C(=O)O (stereo unspecified) | not active ARE inducer (skin sensitizer alert) (inactive)
CCCc1nn(C)c2c(=O)[nH]c(-c3cc(S(=O)(=O)N4CCN(C)CC4)ccc3OCC)nc12.O=C(O)CC(O)(CC(=O)O)C(=O)O | not active ARE inducer (skin sensitizer alert) (inactive)
